This is an account of results in PubChem BioAssay (NCI).

This is part of a sample that, as a whole, favours compounds with a hit. Of some 83,000 tested, about 20% had one in any assay.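 48-hour exposure, single concentration, 96-well plates; percent growth endpoint where 0 means no net growth. Active: below 10.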 Values without a mark were called inactive. The source made the active and inactive calls.

Holding throughout (experiment): NCI-60 one-dose screen, 48 h (100 = growth as untreated, 0 = no growth, -100 = all killed)
The test system of one test is SK-MEL-2 melanoma. The note with it: 10 µM.
The next test has as its system EKVX NSCLC. The following applies: 10 µM unless noted.
For another test, the system named is SN12C renal. The following applies: 10 µM unless noted.
For the next test, the system named is UO-31 renal. The following applies: 10 µM unless noted.
Another test relates to TK-10 renal. The following applies: 10 µM unless noted.
Another test deals with ACHN renal. The following applies: 10 µM unless noted.
Another test deals with CAKI-1 renal. The note with it: 10 µM unless noted.
The subject of another test is CCRF-CEM leukemia. The note with it: 10 µM unless noted.
Another test concerns MOLT-4 leukemia. The note with it: 10 µM unless noted.
The test system of another test is SR leukemia. The note with it: 10 µM unless noted.
The subject of another test is RPMI-8226 leukemia. The note with it: 10 µM unless noted.
The next test deals with OVCAR-8 ovarian. The note with it: 10 µM unless noted.
For the next test, the system named is OVCAR-5 ovarian. The following applies: 10 µM unless noted.
A further test has as its system OVCAR-4 ovarian. The following applies: 10 µM unless noted.
The next test deals with SK-OV-3 ovarian. The following applies: 10 µM unless noted.
The next test deals with IGROV1 ovarian. The note with it: 10 µM unless noted.
In a further test the test system is OVCAR-3 ovarian. The following applies: 10 µM unless noted.
A further test has as its system HS 578T breast. The note with it: 10 µM.
For the next test, the system named is NCI/ADR-RES ovarian. The note with it: 10 µM unless noted.
For another test, the system named is A498 renal. The note with it: 10 µM unless noted.

For `O=C1CC(c2ccc(Cl)cc2)c2ncn(-c3cccc(Cl)c3)c2N1` (stereo not drawn), the growth is 44.8% in the test on SK-MEL-2 melanoma; 73.5% in the test with EKVX NSCLC; 56.1% in the test on SN12C renal; 50.5% with UO-31 renal; 95.8% in the test with TK-10 renal; 52.6% with ACHN renal. The growth in the test on CAKI-1 renal was 75.3%; in the test with CCRF-CEM leukemia it was 60.4%; with MOLT-4 leukemia, 44.4%; in the test with SR leukemia it was 27.3%; in the test with RPMI-8226 leukemia, 58%; with OVCAR-8 ovarian it was 56.5%. The growth is 96% in the test with OVCAR-5 ovarian; 87.2% in the test with OVCAR-4 ovarian; 47.8% with SK-OV-3 ovarian; 59.8% in the test with IGROV1 ovarian; 13.3% with OVCAR-3 ovarian; 52.8% in the test on HS 578T breast. Also, the growth with NCI/ADR-RES ovarian was 26.5%.
For `COc1ccc(C2CC(=O)c3c(O)c(OC)c(OC)c(OC)c3O2)cc1O` (stereo not drawn), the growth in the test on SK-MEL-2 melanoma was 48.8%; with EKVX NSCLC, 50.4%; in the test with SN12C renal, 45.4%; in the test with UO-31 renal it was 51.6%; in the test on TK-10 renal it was 70.6%; in the test on ACHN renal, 40.4%. Further, the growth in the test with CAKI-1 renal was 38.9%; in the test on CCRF-CEM leukemia it was 24.2%; in the test with MOLT-4 leukemia it was 22%; in the test on SR leukemia it was 22.7%; in the test on OVCAR-8 ovarian, 26.8%; with OVCAR-5 ovarian, 81.1%. The growth in the test with OVCAR-4 ovarian is 47.9%; with SK-OV-3 ovarian, 40%; with IGROV1 ovarian it was 48.2%; with OVCAR-3 ovarian, -5.96% (active); in the test with HS 578T breast it was 14.8%; in the test with NCI/ADR-RES ovarian, 3.97% (active).
For `COc1ccc2c(CCCc3ccc(Cl)cc3Cl)c3[n+](cc2c1OC)CCc1cc2c(cc1-3)OCO2`, the growth in the test with SK-MEL-2 melanoma was -22.8% (active); in the test with EKVX NSCLC it was 23.1%; in the test on SN12C renal, -24.9% (active); in the test with UO-31 renal, 25.4%; in the test on TK-10 renal it was 0.636% (active); in the test with ACHN renal, 21.9%. Further, the growth is 71.9% in the test with CAKI-1 renal; 5.42% (active) in the test on CCRF-CEM leukemia; -9.91% (active) in the test on MOLT-4 leukemia; -38.6% (active) in the test on SR leukemia; 0.597% (active) in the test on OVCAR-8 ovarian; 28.9% in the test with OVCAR-5 ovarian. Also, the growth was 20.5% in the test with OVCAR-4 ovarian; -8.36% (active) with SK-OV-3 ovarian; -8.37% (active) in the test with IGROV1 ovarian; -48.4% (active) in the test on OVCAR-3 ovarian; 32.9% with HS 578T breast; 76.4% in the test with NCI/ADR-RES ovarian.
For the compound `NS(=O)(=O)c1ccc(CCN2C(=O)/C(=C\c3ccc(Cl)cc3)C=C2c2ccc3ccccc3c2)cc1`, the growth in the test on SK-MEL-2 melanoma was 106%; in the test with EKVX NSCLC, 89.4%; with SN12C renal, 94%; with UO-31 renal it was 78.4%; in the test on TK-10 renal, 95.5%; in the test with ACHN renal, 90%. Further, the growth in the test on CAKI-1 renal is 82.4%; with MOLT-4 leukemia it was 86.3%; with SR leukemia, 83.3%; in the test on RPMI-8226 leukemia it was 89.6%; with OVCAR-8 ovarian, 83.7%; in the test on OVCAR-5 ovarian it was 89.5%. Moreover, the growth in the test with OVCAR-4 ovarian is 95.3%; with SK-OV-3 ovarian, 84%; with IGROV1 ovarian, 94.2%; in the test on OVCAR-3 ovarian, 104%; in the test on HS 578T breast it was 101%; with NCI/ADR-RES ovarian, 95.3%.
With `Cc1cc(O)c2c(c1)C1OC(=O)CCCCCN1C1=C2C(=O)c2cccc(OC3CC(O)C(O)C(C)O3)c2C1=O` (stereo not drawn), the growth with SK-MEL-2 melanoma is 46.4%; in the test with EKVX NSCLC, 97%; in the test with SN12C renal it was 66.3%; with UO-31 renal it was 99.9%; in the test on TK-10 renal it was 142%; with ACHN renal it was 69.1%. For the same compound, the growth in the test on CAKI-1 renal is 96.9%; in the test on CCRF-CEM leukemia, 57.8%; with MOLT-4 leukemia, 63.3%; with SR leukemia, 54.2%; with RPMI-8226 leukemia, 73.3%; with OVCAR-8 ovarian, 52.9%. For the same compound, the growth in the test with OVCAR-5 ovarian was 130%; in the test with OVCAR-4 ovarian, 90.2%; in the test with SK-OV-3 ovarian, 89.8%; in the test on IGROV1 ovarian it was 96.4%; in the test with OVCAR-3 ovarian, 7.5% (active); in the test on HS 578T breast, 71.5%. In the test on NCI/ADR-RES ovarian, the growth is 91%.
Turning to `COc1ccc(C2CC(=O)c3c(O)c(OC)c(OC)c(OC)c3O2)c(O)c1` (stereo not drawn), the growth was 52% in the test with SK-MEL-2 melanoma; 48.4% in the test with EKVX NSCLC; 47.4% with SN12C renal; 54.2% in the test on UO-31 renal; 73.1% with TK-10 renal; 44.3% in the test on ACHN renal. In addition, the growth in the test with CAKI-1 renal is 41.1%; with CCRF-CEM leukemia it was 25.5%; in the test on MOLT-4 leukemia, 22.6%; in the test on SR leukemia, 23%; in the test on RPMI-8226 leukemia, 32.7%; in the test on OVCAR-8 ovarian it was 36.5%. Also, the growth with OVCAR-5 ovarian was 54.2%; with OVCAR-4 ovarian it was 48.9%; with SK-OV-3 ovarian it was 42.9%; in the test with IGROV1 ovarian it was 46.3%; in the test with OVCAR-3 ovarian, 0.132% (active); in the test with HS 578T breast it was 36.5%. In addition, the growth with NCI/ADR-RES ovarian was 4.44% (active).
In the case of `CC(C)n1c(NCCc2ccc(O)c(O)c2)nc2c1c(=O)n(C)c(=O)n2C`, the growth in the test on SK-MEL-2 melanoma was 107%; in the test with EKVX NSCLC, 101%; in the test on SN12C renal it was 98.4%; in the test on UO-31 renal, 87.3%; in the test with TK-10 renal, 84.6%; in the test with ACHN renal, 99.3%. The growth in the test with CAKI-1 renal was 88.1%; in the test on CCRF-CEM leukemia, 99.6%; in the test with MOLT-4 leukemia, 105%; in the test with SR leukemia, 87.2%; with RPMI-8226 leukemia, 77.4%; with OVCAR-8 ovarian it was 104%. Also, the growth with OVCAR-5 ovarian was 79.2%; in the test with OVCAR-4 ovarian it was 90.9%; in the test on SK-OV-3 ovarian, 108%; with IGROV1 ovarian, 110%; with OVCAR-3 ovarian, 102%; with HS 578T breast it was 99.5%. For the same compound, the growth in the test on NCI/ADR-RES ovarian was 93.1%.
As for `COc1cc(-c2cc(-c3ccc(Nc4ccnc5cc(Cl)ccc45)cc3)nc(N3CCOCC3)n2)cc(OC)c1OC`, the growth was 83.9% with SK-MEL-2 melanoma; 30.9% in the test with EKVX NSCLC; -11.9% (active) in the test with SN12C renal; 37.5% with UO-31 renal; -75.9% (active) in the test on TK-10 renal; 16.7% with ACHN renal. Further, the growth was 102% with A498 renal; -4.98% (active) in the test with CCRF-CEM leukemia; 19.6% with MOLT-4 leukemia; -10.7% (active) in the test on SR leukemia; -5.21% (active) in the test on RPMI-8226 leukemia; 9.73% (active) in the test on OVCAR-8 ovarian. Moreover, the growth is 55.5% in the test with OVCAR-5 ovarian; -48.3% (active) with OVCAR-4 ovarian; 98.6% in the test on SK-OV-3 ovarian; 1.69% (active) in the test on IGROV1 ovarian; -47.7% (active) with OVCAR-3 ovarian; 3.06% (active) in the test with HS 578T breast. Moreover, the growth in the test with NCI/ADR-RES ovarian is 9.9% (active).
On to `CC1(O)CCC(Nc2cc(-c3ccc(C(F)(F)F)cc3)c(C#N)c3nc4ccccc4n23)CC1` (stereo not drawn), for which the growth in the test on SK-MEL-2 melanoma was 73.4%; in the test on EKVX NSCLC, 54.1%; in the test with SN12C renal, 63.9%; in the test with UO-31 renal, 47.1%; in the test on TK-10 renal it was 71.4%; with ACHN renal it was 59.8%. The growth with CAKI-1 renal is 54.6%; with CCRF-CEM leukemia, 64.9%; with MOLT-4 leukemia it was 27.5%; in the test on SR leukemia, 79.4%; in the test with RPMI-8226 leukemia, 56.8%; in the test on OVCAR-8 ovarian, 78.3%. The growth with OVCAR-5 ovarian was 99%; with OVCAR-4 ovarian, 55.2%; with SK-OV-3 ovarian, 68.6%; in the test on IGROV1 ovarian, 79.3%; in the test on OVCAR-3 ovarian, 81.4%; in the test with HS 578T breast, 74.4%. Moreover, the growth in the test on NCI/ADR-RES ovarian was 61.8%.
